Assay results: PubChem BioAssay AID2075 (NMMLSC, 2009)
The source made the active and inactive calls. The rule behind the calls is not given here.

What follows are compounds tested against Apoptosis regulator Bcl-2 (Homo sapiens) (UniProt P10415) (assay: inhibitors of Bim-Bcl-2 binding, confirmation, biochemical, dose response, multiplexed HTS hits (AID 2075)). Conditions: bead-based flow cytometry, Bim peptide-Bcl-2 binding; series mostly up to 100 µM.
Sequence of Apoptosis regulator Bcl-2 (Homo sapiens) (P10415 whole entry, looked up): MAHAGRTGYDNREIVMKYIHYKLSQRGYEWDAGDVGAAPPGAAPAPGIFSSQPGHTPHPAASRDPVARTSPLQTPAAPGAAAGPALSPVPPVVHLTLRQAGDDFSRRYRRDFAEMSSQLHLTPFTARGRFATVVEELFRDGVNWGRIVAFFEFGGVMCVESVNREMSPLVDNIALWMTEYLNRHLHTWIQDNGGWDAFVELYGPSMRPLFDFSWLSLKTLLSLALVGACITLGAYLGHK

outcome, inactive:
O=C1/C(=C\c2ccco2)NC(=S)N1c1ccccc1
O=C(Nc1nnc(COc2ccc(Cl)cc2)s1)c1ccco1
CNC(CC(=O)c1ccc([N+](=O)[O-])cc1)C(Cl)(Cl)Cl (configuration not stated)
S=c1[nH]cc(-c2ccccc2)n1-c1ccccc1
COc1ccc(N2C(=O)C(Cl)=C(NC3C(=O)N(c4ccccc4)N(C)C3C)C2=O)cc1 (configuration not stated)
COc1ccccc1-n1c(-c2ccccc2)c[nH]c1=S
Cc1cc(-c2cc(-c3ccc(Cl)cc3)nc(N)c2C#N)co1
O=C(/C=C/c1ccc(-c2ccccc2[N+](=O)[O-])o1)c1ccccc1
O=c1c2c(n3nnnc3n1Cc1ccccc1)-c1ccccc1CC21CCCC1
Cc1ccc(-c2cc(-c3ccc(C)o3)nc(N)c2C#N)cc1
CCN1C(=O)/C(=C\C=C2/C=CC=CN2CC)SC1=S
CNC1CCC(Br)CC(C(=O)/C=C/c2cccc(OC)c2OC)C1=O (configuration not stated)
CCN(CC)c1ccc(NC(=O)COc2ccccc2C)cc1S(=O)(=O)Nc1ccccc1OC
O=C1c2ccccc2C(=O)N1CN(C(=O)COc1ccc(Cl)cc1Cl)c1cccc(F)c1
CCN(CC)c1ccc(NC(=O)c2ccccc2F)cc1S(=O)(=O)Nc1ccccc1OC
O=C1C(Cl)=C(N2CCN(c3ccccc3[N+](=O)[O-])CC2)C(=O)c2ccccc21
Oc1ccc(NCc2ccccc2OCc2ccccc2)cc1
CC(=O)Nc1ccc(-n2cc(-c3ccccc3)[nH]c2=S)cc1
C=CS(=O)(=O)c1sc(Cl)c(N2CCOCC2)c1[N+](=O)[O-]
COc1cc(CNc2ccc3[nH]c(=O)[nH]c3c2)cc(Br)c1OCC(=O)NC(C)(C)C
Cc1ccc(-c2cc(C(=O)Nc3nccs3)c3ccccc3n2)o1
CCN(CC)c1ccc(NC(=O)c2ccccc2Br)cc1S(=O)(=O)Nc1ccccc1OC
CCOc1ccccc1CNc1ccc(O)cc1
Cc1nnc(Sc2cc(NCCO)c([N+](=O)[O-])c3nonc23)s1
COc1ccc(N2C(=O)C(Cl)=C(Oc3cccc(OC)c3)C2=O)cc1
Cc1ccc(-c2cc(-c3ccc(F)cc3)c(C#N)c(N)n2)o1
COc1cc(N=C2SSNC2Cl)c(OC)cc1Cl (configuration not stated)
